For 99 molecules, Potency results are on record in PubChem BioAssay AID1460 (National Center for Advancing Translational Sciences (NCATS), 2008).

Hit rate of the full screen: of about 270,000 compounds, about 5,800 (2.1%) were called active. About 16% were inconclusive and are not listed. Calls follow the shape of the dose curve; as a rule, active = well fitted inhibition curve with a large enough effect; inconclusive = small, poorly fitted or top-dose-only effect; inactive = flat fitted curve, though single readings scatter. Shown is part of a subset that was picked to be rich in actives. Entries that show only a call come without a potency.
Potency is read from the fitted curve at half-maximal effect.

In this experiment the target is Microtubule-associated protein tau (Homo sapiens) (UniProt P10636). The experiment can be described thus: qHTS for Inhibitors of Tau Fibril Formation, Thioflavin T Binding. Also: nearly all actives have a fitted effect of over 55% in size. Particulars: recombinant tau K18 P301L (four-repeat tau fragment), heparin-induced fibrillization, ThT fluorescence; series mostly up to 57.4 µM. In outline: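 K18 P301L tau (15 uM + 0.24 uM Alexa 594-tagged), heparin 20 uM, NaOAc pH 7, 6 h 37 C; ThT 30 uM, 1 h RT, ex 450/em 510 nm.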
Sequence of Microtubule-associated protein tau (Homo sapiens) (P10636 561-689 P618L limits assumed): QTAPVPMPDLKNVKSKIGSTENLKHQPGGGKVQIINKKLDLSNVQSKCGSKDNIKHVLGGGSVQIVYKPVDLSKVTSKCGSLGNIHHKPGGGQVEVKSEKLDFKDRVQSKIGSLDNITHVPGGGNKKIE
For `CCS(=O)(=O)N1CCC(n2c(C)nc3cccnc32)CC1`, the Potency result was “inactive”.
For the molecule `CC(C)c1ccc(NS(=O)(=O)c2ccc3[nH]cc(C(=O)NC4CCCC4)c(=O)c3c2)cc1`, the Potency result is “inactive”.
For `CC1CCCN(c2cc3c(cc2F)c(=O)c(S(=O)(=O)c2cccc(Cl)c2)cn3Cc2ccccc2)C1` (centres undefined), the Potency entry is “inactive”.
Next, `CC(=O)c1ccc(NC(=O)CCc2nc(-c3ccc(C)cc3)no2)cc1`: “inactive”.
With `CCCCN=C1C([N+](=O)[O-])=CC=C2C1=NC1(CCCCC1)N2O` the figure was 8.91 µM (active); with `CCS(=O)(=O)N1CCc2cc(C(=O)NCc3ccc(C)cc3)ccc21`, “inactive”.
For `CCOCCc1nn2c(=O)cc(COC(=O)CNC(=O)c3ccc(C(C)(C)C)cc3)nc2s1`, the Potency result was “inactive”.
Next, `CCc1ccccc1NC(=O)c1sc2nc3c(cc2c1N)CN(Cc1ccccc1)CC3`: “inactive”.
Turning to `CCN(CC)S(=O)(=O)c1ccc2c(c1)nc(CN(C)C(=O)Nc1ccc(Cl)cc1)n2C`, the Potency entry was “inactive”.
With `CCOc1ccccc1C(=O)Nc1ccc(S(=O)(=O)N2CCCCC2c2cccnc2)cc1` (centres undefined) the entry was “inactive”; with `CCc1ccc(NC(=O)c2sc3nc4c(cc3c2N)CN(CC)CC4)cc1`, 10 µM (active); with `O=C(Cn1cnc2c(oc3ccccc32)c1=O)Nc1ccc(OC(F)(F)F)cc1`, “inactive”.
For the molecule `COC(=O)c1ccccc1NC(=O)C(Cc1ccccc1)N1Cc2ccccc2C1=O` (centres undefined), the Potency result is “inactive”.
With `Cc1ccc(-n2nc(C)c3c(C)cc(=O)n(CC(=O)Nc4ccc(C(C)C)cc4)c32)cc1` the entry was “inactive”; with `CC(C)(C)OC(=O)N1CCC(c2c(C(=O)N3CCc4ccccc4C3)cnn2-c2ccc(F)cc2)CC1`, “inactive”.
Next, `Cc1ccc(-n2ncc3c(N4CCC(C(N)=O)CC4)ncnc32)cc1`: “inactive”; `CCOC(=O)c1c(NC(=S)NC(=O)c2ccco2)sc2c1CCCC2`: “inactive”.
Next, `CCOc1ccc(N=C2SC(C(=O)O)CC(=O)N2C)cc1` (centres undefined): “inactive”; `CCN(CC)c1ccc2c(Nc3ccccc3)c(C=O)c(=O)oc2c1`: “inactive”; `O=C(O)Cc1sc(-c2ccc(C(=O)O)cc2)nc1-c1ccccc1`: “inactive”.
For the molecule `Cc1ccc(C)c(CNC(=O)c2cc3ccccn3n2)c1`, the Potency entry was “inactive”.
With `Cc1ccc(C)c(NC(CC(=O)c2ccccc2)C(=O)OCC(=O)c2cccs2)c1` (centres undefined) the entry was “inactive”; with `O=C1/C(=C\c2cccnc2)CN(Cc2ccccc2)C/C1=C\c1cccnc1`, 14.1 µM (active); with `Cc1cc(C(=O)COC(=O)CCCN2C(=O)c3ccccc3C2=O)c(C)n1C`, “inactive”.
As to `Cc1ccc(C)c(Oc2c(C(F)(F)F)oc3c(CN4CCN(C)CC4)c(O)ccc3c2=O)c1`, the Potency entry is “inactive”.
On to `O=c1c(O)c(Br)ccc2c(Br)c(O)c(O)c(O)c12`, for which the Potency is 3.55 µM (active).
In the case of `O=c1cc(N2CCN(Cc3ccccc3)CC2)c(-c2ccccc2)n[nH]1`, the Potency entry was “inactive”.
With `O=c1[nH]c2ccccc2n2c(-c3ccccc3)nnc12` the figure was 10 µM (active); with `C=CCNC(=S)NNC(=O)c1cc(Cl)ccc1OC`, “inactive”; with `Cc1nc(NNC(=O)c2ccccc2)cc(-c2ccccc2)n1`, “inactive”.
`OCCC1CN(Cc2cccc(OC3CCCC3)c2)CCN1Cc1ccsc1` (centres undefined): the Potency entry is “inactive”.
Turning to `CC(c1ccco1)N(C(=O)COc1ccccc1[N+](=O)[O-])c1ccccn1` (centres undefined), the Potency entry is “inactive”.
On to `Cc1ccc(-c2nc(C)sc2CC(=O)O)cc1`, for which the Potency entry was “inactive”.
In the case of `CCOc1ccc(C(c2c(C)[nH][nH]c2=O)c2c(C)[nH][nH]c2=O)cc1OCC`, the Potency result is “inactive”.
For `Cc1ccc(-c2cc(C(=O)N/N=C/C=C/c3ccco3)c3ccccc3n2)cc1C`, the Potency entry was “inactive”.
Regarding `COc1ccc(OC)c(CCNC(=O)CCCn2c(=O)c3cccn3c3cccnc32)c1`, the Potency entry was “inactive”.
With `COc1ccc(CCNC(=O)c2nn(C)c3c2CSc2ccccc2-3)cc1OC` the entry was “inactive”; with `CCOc1ccccc1CNC(=O)c1ccc2c(c1)nc1n2CCC(C)C1` (centres undefined), “inactive”.
Next, `Cc1c(-c2cccc(NC(=O)C(C)(C)C)c2)nc2ncccn12`: “inactive”; `O=C(Nc1nc(-c2ccncc2)cs1)C1COc2ccccc2O1` (centres undefined): 28.2 µM (active); `CCOc1cccc(/C=N/NC(=S)NCCN2CCOCC2)c1O`: “inactive”.
With `O=C(N/N=C/c1ccc(Cl)cc1)c1nc2ccc([N+](=O)[O-])cc2c(=O)[nH]1` the figure was 15.8 µM (active).
`CCc1ccc(N(CC)C(=O)CCn2cnc3onc(-c4ccc(F)cc4)c3c2=O)cc1`: the Potency entry is “inactive”.
In the case of `Cc1[nH][nH]c(=O)c1C(c1ccc(-c2ccc(Cl)cc2)o1)c1c(C)[nH][nH]c1=O`, the Potency is 7.08 µM (active).
With `Cc1ccc(CN2CCC(CNC(=O)c3cnn(-c4ccc(C)cc4)c3C3CCN(C(=O)OC(C)(C)C)CC3)CC2)cc1` the entry was “inactive”; with `CC(=O)c1cc(C#N)c(SCC(=O)Nc2nccs2)nc1C`, 7.08 µM (active); with `Nc1ncc(S(=O)(=O)Nc2ccc(OC(F)(F)F)cc2)cn1`, “inactive”.
Consider `N#CCC(=O)N/N=C/c1ccc(SCC(=O)Nc2ccccc2)o1`, for which the Potency was 25.1 µM (active).
Next, `Cc1ccc2nc(/C(C#N)=C/c3ccc(-c4ccc(C(=O)OC(C)C)cc4)o3)[nH]c2c1`: “inactive”; `O=C1N/C(=C/c2cccs2)C(=O)N1Cc1ccc(F)cc1`: “inactive”.
Next, `COc1ccc(C2C(=O)N(C3CCCCCC3)CC(=O)N2CCc2ccc(Cl)cc2)cc1OC` (centres undefined): “inactive”; `CCOc1ccc2nc(N3CCCC(C(=O)Nc4cc(C)ccc4C)C3)sc2c1` (centres undefined): “inactive”; `COc1cc(C(CC(=O)NCCC(C)C)N2Cc3ccccc3C2=O)cc(OC)c1OC` (centres undefined): “inactive”.
With `Cc1ccc(-c2nn3c(=O)cc(CN4CCN(S(=O)(=O)c5ccc(Cl)cc5)CC4)nc3s2)cc1` the entry was “inactive”; with `CCCOc1ccc(Cn2c(O)cc(=O)[nH]c2=O)cc1`, 25.1 µM (active).
As to `Cc1cccc(C)c1Nc1c(-c2ccccc2O)nc2ncccn12`, the Potency entry is “inactive”.
Next, `CC(=O)Oc1cccc(N2C(=O)CC(Nc3ccc(N4CCOCC4)cc3)C2=O)c1` (centres undefined): 15.8 µM (active); `Cc1cc(C)c(C#N)c(SCC(=O)Nc2ccccc2)n1`: “inactive”; `CCOC(=O)c1c(C)nc2c(c1C)c(=O)oc1ccccc12`: “inactive”.
With `CCc1ccccc1NC(=O)Cn1c(=O)n(-c2cccc(C)c2)c(=O)c2c1c1cc(OC)ccc1n2C` the entry was “inactive”; with `O=C(COC(=O)Cc1ccc(F)cc1)Nc1cc(S(=O)(=O)N2CCOCC2)ccc1N1CCCC1`, “inactive”; with `COc1ccc(-c2nc3ccccc3o2)cc1NC(=O)c1cc([N+](=O)[O-])ccc1N1CCOCC1`, “inactive”.
With `COc1cc(SC#N)ccc1N=Cc1c(C)[nH]n(-c2ccc(C)cc2)c1=O` the figure was 14.1 µM (active); with `COc1cc(CC(=O)N/N=C/c2ccccc2)c([N+](=O)[O-])cc1OC`, “inactive”.
For `CC(=O)N1c2ccc(S(=O)(=O)N3CCCCCC3)cc2CC1C(=O)NCc1ccccc1C` (centres undefined), the Potency entry is “inactive”.
For the molecule `COC(=O)C1=C(C)N(C(C)c2ccccc2)C(=O)/C1=C\c1ccco1` (centres undefined), the Potency is 22.4 µM (active).
With `Cc1ccc(S(=O)(=O)Nc2nc3ccccc3s2)cc1[N+](=O)[O-]` the entry was “inactive”.
Consider `Cc1ccc(Cl)cc1NC(=O)NC1COc2ccccc2C1` (centres undefined), for which the Potency entry is “inactive”.
Take `Cc1ccc(N=Nc2c(C)[nH]n(-c3ccccc3)c2=O)cc1`: the Potency entry was “inactive”.
Next, `CCOc1ccc(NC(=O)c2c(NC(=O)Cc3ccccc3)sc3c2CCCCC3)cc1`: 22.4 µM (active); `COc1ccc(Cl)cc1NC(=O)CCn1c(=O)c2cccn2c2ccccc21`: “inactive”; `Cc1cccc(NC(=O)c2sc3nc4c(c(-c5ccco5)c3c2N)CCC4)c1`: 7.94 µM (active).
As for `O=C(NCc1ccccn1)c1cc(-c2ccccc2Cl)on1`, the Potency result was “inactive”.
Consider `Cn1sc(=O)c2cc(S(=O)(=O)NC3CC3)ccc21`, for which the Potency is 12.6 µM (active).
Next, `CCC(=O)Nc1ccc(C(=O)Nc2cccc(OC)c2)cc1`: “inactive”; `NNc1nc2c(Cl)cccc2s1`: 22.4 µM (active); `Cc1ccc(-c2csc(NC(=O)c3cccs3)n2)cc1`: “inactive”.
With `CCc1nc2onc(C)c2c(=O)n1CC(=O)O` the entry was “inactive”; with `O=C(Nc1ccon1)c1sc2ccccc2c1Cl`, “inactive”.
With `COc1ccccc1NC(=O)Cn1cnc2ccc(S(=O)(=O)N3CCC(C)CC3)cc2c1=O` the entry was “inactive”; with `Cc1ccc(C(=O)Cn2cc([N+](=O)[O-])nc2C)cc1`, “inactive”; with `O=C1C(Cl)=C(N2CCOCC2)C(=O)N1c1ccccc1`, 12.6 µM (active).
`COc1cc(Br)cc(/C=N/c2ncn[nH]2)c1O`: the Potency was 14.1 µM (active).
In the case of `COc1ccccc1C1/C(=C(/O)c2ccc(OC(C)C)cc2)C(=O)C(=O)N1c1cc(C)on1` (centres undefined), the Potency result was “inactive”.
Consider `CCOc1ccc(CNCc2c(C(=O)O)c(C)n(Cc3cccc(OC)c3)c2C)cc1OC`, for which the Potency result is “inactive”.
Take `C/C(CC1CC(C)(C)OC1=O)=N/Nc1nc(-c2ccccc2)cs1` (centres undefined): the Potency is 25.1 µM (active).
Next, `COc1cc(NS(=O)(=O)c2ccc(N=Cc3c(C)[nH]n(-c4ccccc4)c3=O)cc2)nc(OC)n1`: “inactive”; `Clc1cccc(N=C2NN=C(c3ccc4c(c3)OCCO4)CS2)c1`: 15.8 µM (active); `Cn1c(=O)oc2cc(S(=O)(=O)CCC(=O)NCCc3ccc(Cl)cc3)ccc21`: “inactive”.
With `S=C(NCCc1ccccc1)N1CCCCC1`, the Potency result is “inactive”.
On to `Oc1ccccc1/C=N/n1c(-c2cccs2)n[nH]c1=S`, for which the Potency entry was “inactive”.
In the case of `O=C(CSc1nc2ccccc2s1)Nc1ccc(C(=O)O)cc1`, the Potency entry is “inactive”.
With `O=C(CCS(=O)(=O)c1ccccc1)N(Cc1cccnc1)c1nc2c(F)cccc2s1`, the Potency result is “inactive”.
For the molecule `Cc1ccc(-n2c(C)cc(/C=N\NC(=O)CC(=O)NC(C)C)c2C)cc1`, the Potency entry is “inactive”.
With `CC(=O)c1cc(C#N)c(SCC(=O)C(C)(C)C)nc1C` the entry was “inactive”; with `CCOc1ccc(C2C(=O)N(C3CCCCC3)CC(=O)N2CCC2=CCCCC2)cc1OC` (centres undefined), “inactive”.
In the case of `COc1cccc(-n2c(=O)c3c(C)c(C(=O)N(C)C)sc3n(Cc3cccc(C)c3)c2=O)c1`, the Potency entry was “inactive”.
Next, `CC(C)OC(=O)CN1C(=O)C(=O)c2ccccc21`: “inactive”.
With `O=C(O)c1ccc2c(c1)C(=O)N(NC(=O)c1ccc(O)cc1)C2=O` the entry was “inactive”.
